Where “and” joins values, the source holds several entries; their conditions need not be identical. Identical values can stand only once. In all, about 5,500 compounds went through this assay and about 2,000 (36%) were called active. Another 18% or so got no clear call; they are omitted. No stated cut-off is given here; in the data, active means normalized growth mostly below about 0.91 (no sharp cut-off); inconclusive means no clear call, values can overlap the other calls; inactive means mostly above about 0.92. The list shows a part of the results.
Assay: chemical genetic growth profiling, strain panel (AID 1159580);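 further: tested at 20 µM; growth read once vehicle control cultures reached saturation at 30 °C; 1 = growth at the plate median or of vehicle wells; lower values mean less growth of the strain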
Conditions: S. cerevisiae deletion strains, growth OD

Measured: normalized growth

CC1=C(C(C)O)C2=NC1C=c1[nH]c(c(C)c1C(C)O)=Cc1[nH]c(c(CCC(=O)O)c1C)C=c1[nH]c(c(C)c1CCC(=O)O)=C2 (configuration not stated)
inactive: locus YAL013W, strain DEP1, hits give low values 0.937 | locus YAL021C, strain ccr4, hits give low values 0.982 | locus YAL026C, strain drs2, hits give low values 0.988 | locus YAL030W, strain snc1, hits give low values 0.995 | locus YBL061C, strain skt5, hits give low values 0.986 | locus YBR009C, strain hhf1, hits give low values 0.986 | locus YBR021W, strain FUR4, hits give low values 0.998 | locus YBR023C, strain chs3, hits give low values 0.986 | locus YBR171W, strain sec66, hits give low values 0.994 | locus YBR229C, strain ROT2, hits give low values 1 | locus YBR231C, strain swc5, hits give low values 0.988 | locus YBR279W, strain paf1, hits give low values 1.01 | locus YCL011C, strain gbp2, hits give low values 0.994 | locus YCL016C, strain dcc1, hits give low values 0.986 | locus YCL029C, strain bik1, hits give low values 1.02 | locus YCL061C, strain MRC1, hits give low values 0.989 | locus YCL069W, strain vba3, hits give low values 0.99 | locus YCR088W, strain abp1, hits give low values 0.985 | locus YDL005C, strain med2, hits give low values 0.995 | locus YDL035C, strain GPR1, hits give low values 0.976 | locus YDL040C, strain nat1, hits give low values 0.998 | locus YDL074C, strain BRE1, hits give low values 0.956 | locus YDL101C, strain DUN1, hits give low values 0.999 | locus YDL185W, strain tfp1, hits give low values 1 | locus YDL192W, strain arf1, hits give low values 0.989 | locus YDR001C, strain nth1, hits give low values 1 | locus YDR069C, strain doa4, hits give low values 0.999 | locus YDR101C, strain arx1, hits give low values 1.01 | locus YDR137W, strain rgp1, hits give low values 1.04 | locus YDR150W, strain NUM1, hits give low values 0.997 | locus YDR159W, strain sac3, hits give low values 0.946 | locus YDR162C, strain NBP2, hits give low values 0.897 | locus YDR195W, strain ref2 0.935 | locus YDR297W, strain sur2, hits give low values 0.986 | locus YDR318W, strain mcm21, hits give low values 1.01 | locus YDR334W, strain swr1, hits give low values 0.993 | locus YDR335W, strain msn5, hits give low values 1 | locus YDR388W, hits give low values 1.02 | locus YDR392W, strain spt3, hits give low values 0.839 | locus YDR502C, strain sam2, hits give low values 0.977 | locus YEL003W, strain gim4, hits give low values 0.977 | locus YEL037C, strain rad23, hits give low values 1 | locus YEL061C, strain CIN8 (second series), hits give low values 0.996 | locus YEL061C, strain CIN8, hits give low values 0.995 | locus YER015W, strain faa2, hits give low values 1.01 | locus YER016W, strain bim1, hits give low values 0.989 | locus YER110C, hits give low values 1.03 | locus YER111C, strain swi4, hits give low values 0.986 | locus YER155C, strain BEM2 (second series), hits give low values 0.998 | locus YER155C, strain BEM2, hits give low values 0.995 | locus YER167W, strain BCK2, hits give low values 0.96 | locus YFR010W, strain ubp6, hits give low values 0.999 | locus YGL078C, strain dbp3, hits give low values 1.03 | locus YGL086W, strain mad1, hits give low values 0.968 | locus YGL167C, strain pmr1, hits give low values 0.995 | locus YGL173C, strain kem1, hits give low values 0.983 | locus YGL227W, strain vid30, hits give low values 0.993 | locus YGL240W, strain doc1, hits give low values 0.945 | locus YGL248W, strain PDE1, hits give low values 1.01 | locus YGL253W, strain hxk2, hits give low values 1 | locus YGR078C, strain PAC10, hits give low values 0.984 | locus YGR135W, strain pre9, hits give low values 0.973 | locus YGR252W, strain gcn5, hits give low values 1 | locus YHR013C, strain ard1, hits give low values 0.931 | locus YHR027C, strain rpn1, hits give low values 1 | locus YHR030C, strain SLT2, hits give low values 1.01 and 1.06 | locus YHR079C, strain IRE1 (second series), hits give low values 1.01 | locus YHR079C, strain IRE1, hits give low values 1.05 | locus YHR094C, strain hxt1, hits give low values 1.02 | locus YHR129C, strain ARP1, hits give low values 1 | locus YHR142W, strain chs7, hits give low values 1.01 | locus YHR200W, strain rpn10, hits give low values 0.986 | locus YIL066C, strain RNR3, hits give low values 0.98 | locus YIL073C, strain SPO22, hits give low values 1.12 | locus YIL125W, strain kgd1, hits give low values 1.02 | locus YIR030C, strain dcg1, hits give low values 1.01 | locus YJL092W, strain hpr5, hits give low values 0.992 | locus YJL095W, strain BCK1 (second series), hits give low values 0.994 | locus YJL095W, strain BCK1, hits give low values 0.982 and 1.06 | locus YJL115W, strain asf1, hits give low values 0.977 | locus YJL129C, strain trk1, hits give low values 0.949 | locus YJL134W, strain LCB3, hits give low values 1 | locus YJL154C, strain vps35, hits give low values 0.995 | locus YJL164C, strain tpk1, hits give low values 0.986 | locus YJL166W, strain qcr8, hits give low values 0.966 | locus YJL168C, strain set2, hits give low values 1 | locus YJL187C, strain SWE1 (second series), hits give low values 1

From PubChem BioAssay AID1159580 (chemical genetic matrix, 2015)
